Vc quorum ag: inducers of Vibrio cholerae quorum light production without autoinducers, primary screen, BH1578 luxS cqsA deficient, single point | V. cholerae BH1578 lux reporter, luminescence, 6 h | activation, % at 18.7 µM | 0.16% of 350,000 active | AID 588436, 2011; in the data active = activation mostly above about 9.7%, no sharp cut-off
Mtb FBA inh: Mtb FBA enzyme inhibitors, primary screen, biochemical, fluorescence, strain H37Rv | Fructose-bisphosphate aldolase (Mycobacterium tuberculosis (strain ATCC 25618 / H37Rv)), … | purified M. tuberculosis FBA, fluorescence read-out | inhibition, % at 1 µM | 2.3% of 360,000 active;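 note: 0% = vehicle and 100% = reference inhibitor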
Target sequence (P9WQA3 whole entry, looked up): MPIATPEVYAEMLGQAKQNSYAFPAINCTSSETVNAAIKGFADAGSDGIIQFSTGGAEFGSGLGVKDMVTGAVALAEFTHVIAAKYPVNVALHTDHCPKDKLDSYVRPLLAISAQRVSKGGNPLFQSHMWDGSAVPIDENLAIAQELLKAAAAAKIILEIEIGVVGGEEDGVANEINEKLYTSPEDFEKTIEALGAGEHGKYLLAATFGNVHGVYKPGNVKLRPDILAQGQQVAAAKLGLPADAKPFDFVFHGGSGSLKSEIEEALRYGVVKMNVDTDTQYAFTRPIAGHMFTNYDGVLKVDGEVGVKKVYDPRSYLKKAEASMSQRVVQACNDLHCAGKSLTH
GDH-TPI counter-1: GDH-TPI coupling enzyme inhibitors, primary screen, artefact control for M. tuberculosis FBA inhibitor project, biochemical, absorbance, full deck; GDH-TPI coupled enzyme counterscreen, NADH absorbance; inhibition, % at 4.8 µM; 1.2% of 360,000 active; AID 588335, 2011; in the data active = inhibition above about 30%;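 note: 0% = DMSO wells and 100% = wells lacking the enzyme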
CCHFV vOTU inh: CCHFV vOTU protease inhibitors, primary screen, biochemical, Pep-AMC substrate, fluorescence. inhibition, % at 11.5 µM. Crimean-Congo hemorrhagic fever virus L polyprotein viral ovarian tumor (vOTU) protease …. 0.55% of 370,000 active; in the data active = inhibition above about 30%; note: 0% = vehicle wells with enzyme and 100% = no enzyme wells
Mtb FBA confirm: M. tuberculosis aldolase blockers, biochemical, fluorescence, strain H37Rv, confirmation; shares compounds with Mtb FBA inh; inhibition, % at 1 µM; purified M. tuberculosis FBA, fluorescence read-out; 78% of 5,600 active; AID 651616, 2012;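 note: 0% = vehicle wells and 100% = reference inhibitor wells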
GDH-TPI counter-2: GDH-TPI coupling enzyme inhibitors, artefact control for M. tuberculosis FBA inhibitor project, biochemical, fluorescence, high throughput; shares compounds with Mtb FBA inh; GDH-TPI coupled enzyme counterscreen; inhibition, % at 1 µM; 81% of 5,600 active; AID 652141, 2013; in the data active = inhibition above about 10%
An asterisk follows results filed as active; i = inactive; · = no result shown; + = active, no number. In the library only some 3.9% were active in any assay of this set; here they are far more common. Cut-off read from the data, not from the text of the source, unless noted: active = inhibition above about 27%; inactive = the rest.

SMILES | Vc quorum ag | Mtb FBA inh | GDH-TPI counter-1 | CCHFV vOTU inh | Mtb FBA confirm | GDH-TPI counter-2
CCNC(=S)NNC(=O)c1cc(-c2ccccc2C)nc2ccccc12 | i | 5 | 1 | · | · | ·
CCN(CC)C(=O)c1ccc2nc3ccccc3nc2c1 | 2 | -2 | 11 | -3 | · | ·
COCOCCn1cc(CN2CCS(=O)(=O)N(Cc3ccc(-c4ccncc4)cc3)C(C)C2=O)nn1 (stereo not given) | 0 | -1 | -2 | 8 | · | ·
Cc1cc(CSc2ccccc2)ccc1NC(=O)c1ccc(Br)cc1 | 0 | -3 | -2 | -9 | · | ·
CC1CCCCC12NC(=O)N(CC(=O)N1CCN(S(=O)(=O)Cc3ccccc3)CC1)C2=O (stereo not given) | 1 | 0 | 4 | -5 | · | ·
C[C@H](O)[C@@H]1C(=O)N2CCc3c([nH]c4ccccc34)[C@@H]2C[C@@H]1N(C)S(=O)(=O)c1ccccc1 | 0 | 72* | 11 | -236 | + | +
COc1cc(C(=O)O)cc(OC)c1OC | -1 | 2 | 11 | -6 | · | ·
O=C(CSCc1ccccc1F)NCc1ccccc1 | -1 | 0 | -2 | 3 | · | ·
Cc1c(O)ccc2c(CN(C)Cc3ccccc3)cc(=O)oc12 | i | 47* | 16 | -39 | 56* | 51*
O=C(O)CCN1C(=O)c2ccc(NC(=O)c3cccs3)cc2C1=O | i | 32* | 16 | -19 | 183* | 171*
O=C(COC(=O)c1ccccc1NCCO)Nc1cc(C(F)(F)F)ccc1N1CCOCC1 | -5 | 70* | 4 | -63 | 3 | -5
CN1CC[C@@]2(C)c3cc(O)ccc3N(C)C2O1 (stereo not given in full) | i | -2 | -6 | · | · | ·
Cn1c(=O)c2[nH]c(NN=Cc3ccc(Br)cc3)nc2n(C)c1=O | -13 | -2 | 28 | 4 | · | ·
Cc1nn(-c2ccccc2)c2sc(C(=O)NCCN3CCOCC3)cc12 | -1 | 33* | 10 | 5 | 92* | 83*
Cn1cc(/C=N/NC(=O)c2cc3cc(Br)ccc3o2)c2ccccc21 | 0 | 1 | 1 | 6 | · | ·
OCCN1CCN(CCSc2ccccc2)CC1 | 0 | -1 | 7 | -9 | · | ·
CCCCCCSc1ccc(-c2nc3ccc(C)cn3c2NCc2ccccc2)cc1OC | 12 | 38* | 17 | -6 | 146* | 110*
CCN(CC)c1cc(C)c2cc(NC(=O)CNC(C)=O)ccc2n1 | i | 49* | 9 | -26 | 101* | 110*
Cc1ccc2nc(-c3ccccc3)cc(C(=O)NCC3CCCO3)c2c1 (stereo not given) | -1 | 41* | 7 | -30 | 81* | 86*
COc1ccc2c(c1O)-c1c(OC)c(OC)cc3c1[C@H](C2)N(C)CC3 | 0 | 4 | 10 | 4 | · | ·
COC(=O)C[C@H]1CC[C@@H]2[C@H](COc3ccc(NC(=O)C(C)C)cc3C(=O)N2C)O1 | · | · | · | 9 | · | ·
O=C(NC1CCCCCC1)c1ccc2c(=O)n3c(nc2c1)CCCCC3 | i | 6 | 5 | 7 | · | ·
CCc1c(C)c2ccc(OCC(=O)OC)cc2oc1=O | 0 | 70* | 17 | -28 | 61* | 48*
Cc1nc2scc(C)n2c(=O)c1S(=O)(=O)NCC1CCN(Cc2ccc(F)cc2)CC1 | -1 | 32* | 22 | -12 | 121* | 90*
Cc1cc(OCC(=O)Nc2cccnc2)c2c(C)cc(=O)oc2c1 | 0 | 78* | 9 | -17 | -2 | -2
SMILES | Vc quorum ag | Mtb FBA inh | GDH-TPI counter-1 | CCHFV vOTU inh | Mtb FBA confirm | GDH-TPI counter-2
CC1(c2ccc(Cl)cc2)NC(=O)N(CC(=O)NCCC2=CCCCC2)C1=O (stereo not given) | -5 | 1 | -7 | -5 | · | ·
O=C(Cn1c2ccccc2c(=O)c2ccccc21)Nc1cccc(F)c1 | i | 90* | 6 | -22 | 100* | 71*
CCOCCCNC(=O)C(NC(=O)c1ccccn1)c1ccc(C)cc1 (stereo not given) | · | 4 | 3 | -4 | · | ·
COCc1cc(C)nc2sc(C(=O)OC(C)C)c(N)c12 | 0 | 41* | 19 | 12 | + | 175*
COCCCNC(=O)CCc1c(C)nc2c(c(C)nn2-c2ccccc2)c1C | 0 | 41* | 4 | -19 | 52* | 44*
COC(=O)c1ccc(-c2ccc(/C=N/NC(=O)CC3(C)OCCCO3)o2)cc1 | 0 | 34* | 23 | -9 | + | 177*
COc1ccc(N2CCc3c(C)nc4c(OC)cccc4c32)cc1 | -1 | 1 | 11 | 1 | · | ·
O=C(CSC1CS(=O)(=O)c2cc([N+](=O)[O-])ccc21)NNC(=O)c1ccccc1 (stereo not given) | -1 | 0 | -11 | 1 | · | ·
CCn1c(-c2cc(-c3ccccc3OC)nc3ccccc23)n[nH]c1=S | 0 | 3 | 4 | 6 | · | ·
COC(=O)c1ccc(O)cc1 | i | 0 | 0 | 2 | · | ·
CC(C)C(=O)Nc1c2c(nc3ccccc13)N(C)CC2 | 0 | 74* | 12 | -65 | + | +
CCN(C(=O)CCS(=O)(=O)c1cccc2nonc12)c1ccc(C)c(C)c1 | 0 | -2 | -1 | 0 | · | ·
Cc1cccc(OCC(=O)N2CCC3(CC2)CC(=O)c2ccccc2O3)c1 | i | 6 | 8 | -4 | · | ·
O=C(Nc1nc2ccccc2[nH]1)c1ccccc1O | -2 | 47* | 15 | -32 | + | +
O=C(COC(=O)C1CCC1)c1c[nH]c2ccccc12 | i | 0 | -6 | -17 | · | ·
O=C(O)c1cc(-c2c[nH]c3ccccc23)nc2cc3ccccc3cc12 | -1 | 55* | 17 | -2 | 75* | 75*
CCCOc1ncnc2c1[nH]c1ccc(OC)cc12 | 0 | 18 | 5 | -17 | · | ·
Cc1ccc(S(=O)(=O)c2c(N)n(NC(=O)c3ccco3)c3nc4ccccc4nc23)cc1 | 0 | 35* | 19 | -96 | -3 | 0
Cc1c(CCC(=O)O)c(=O)oc2cc(OCc3cccc(F)c3)ccc12 | 1 | 86* | 8 | -46 | 9 | 0
CC(C)n1c(C(F)(F)F)nc2cc(C(=O)N3CCOCC3)ccc21 | 1 | -5 | 1 | 0 | · | ·
COc1cc(COc2ccc(S(=O)(=O)N3CCOCC3)cc2[N+](=O)[O-])ccc1OC(F)F | -1 | 1 | -3 | 12 | · | ·
C/C=C(\C)C(=O)OC(C)(C)[C@@H]1Cc2cc3ccc(=O)oc3cc2O1 | i | 93* | 10 | -56 | 157* | 114*
CN(C(=O)OC(C)(C)C)c1ccc(-c2nc3ccccc3s2)cc1 | -11 | 45* | 18 | -16 | + | +
CCCCn1nc2cc(C(=O)NC3CCCc4ccccc43)ccc2c1OCC (stereo not given) | -1 | 36* | 3 | -13 | 184* | 132*
CC1(C)Cc2c(c(-c3ccco3)nc3sc4c(NCCO)ncnc4c23)CO1 | 0 | 44* | 30 | -17 | 135* | 101*
CN(C)CCNC(=O)c1cc2c(s1)-c1ccc(Cl)cc1SC2 | 0 | 34* | 6 | -98 | 106* | 90*
CCN1CCN(c2nc3c(C)cccn3c(=O)c2/C=C(\C#N)C(=O)NC)CC1 | 0 | 30* | 7 | -39 | 32* | 20*

Screening data as filed in PubChem BioAssay.
